Test results taken from PubChem BioAssay AID504834 (National Center for Advancing Translational Sciences (NCATS), 2011).
The whole screen tested about 320,000 compounds, of which about 22,000 (6.9%) were called active. Where a call stands in place of a potency, no number is given. Another 27% or so got no clear call; they are omitted. The call rests on the fitted dose curve; in most records, active means well fitted inhibition curve with a large enough effect; inconclusive means small, poorly fitted or top-dose-only effect, or another doubt; inactive means no such curve, though single readings can be large or run the other way. Many of the other results were omitted from the sample, so actives are more common in it than they were.

experiment: Primary qHTS for delayed death inhibitors of the malarial parasite plastid, 96 hour incubation; details: P. falciparum luciferase reporter growth; series mostly up to 28.7 µM
Outline: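 Two parasite generations (96 h, 37 C, 5% CO2) of compound exposure in infected erythrocytes (0.05% parasitemia, 2% hematocrit). Luciferase-reporter P. falciparum; decreased luminescence indicates inhibited growth, aimed at apicoplast-acting delayed death.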
Potency means the concentration at half of the fitted maximal effect.

SMILES	Potency
Cc1n[nH]c(=O)c2c(NC(=O)CSc3cc(Cl)ccc3Cl)oc(C)c12	inactive
O=C(/C=C/c1ccc2c(c1)OCCO2)c1ccc(O)cc1	inactive
COc1ccccc1NC(=O)CSc1nnc(CNC(=O)c2ccccc2F)o1	1.65 µM (active)
O=S(=O)(c1cccs1)N1CCN(CCOc2ccccc2)CC1	inactive
O=C(O)CCn1c(O)c(C=C2N=c3ccccc3=N2)sc1=S	4.65 µM (active)
O=C(NCCCn1ccnc1)c1cc(-c2ccccc2)on1	inactive
CC(C)n1c(COc2ccccc2)nc2ccccc21	inactive
COc1cccc(NC(=O)CSc2nccn(-c3ccc4c(c3)OCCO4)c2=O)c1	inactive
CC(=O)c1cc(CN2CCC(n3nccc3NC(=O)c3ccccc3Cl)CC2)cs1	inactive
COc1ccc(OC)c(/C=N/NC(=O)c2ccc[n+](CC(=O)c3ccccc3)c2)c1	inactive
O=C(CN(C(=O)CNC(=O)c1cccs1)c1cccc(F)c1)NC1CCCCC1	inactive
COc1ccc(NC(=S)N2CCCC(CO)C2)c(OC)c1 (configuration not stated)	inactive
O=C(CCc1ccccc1)Nc1cccc(-c2nnc(-c3ccco3)o2)c1	inactive
Cc1ccc(C(=O)OCC(=O)NCc2cc(C)c(O)c(C)c2)cc1S(=O)(=O)N1CCCCC1	14.7 µM (active)
C[C@H](NC(=O)[C@@H]1Cc2ccccc2CN1C(=O)OC(C)(C)C)C(=O)NC1CCCC1	inactive
c1ccc(-c2cnc(CN3CCN(c4ccccc4)CC3)o2)cc1	inactive
CC(C)COc1ccc(C(=O)OCC(=O)NCCC2=CCCCC2)cc1	inactive
CCSc1nc(-c2ccc(OC)cc2)cc(-c2ccc(OC)cc2)c1C#N	4.65 µM (active)
O=C(CCC(=O)c1ccccc1)NCc1cccc(C(F)(F)F)c1	inactive
Cc1cccc(OCCC(=O)Nc2ccccc2C(N)=O)c1	inactive
COc1cccc(CNS(=O)(=O)c2csc(C(N)=O)c2)c1	inactive
Cn1nccc1/C=N\NC(=O)c1ccc(Cl)cc1	inactive
COc1ccc(C2Nc3ccccc3C(=O)N2Cc2ccccc2)cc1Cn1nnc2ccccc21 (configuration not stated)	3.29 µM (active)

SMILES	Potency
CC1CCCN(C(=O)CN2C(=O)c3ccccc3S2(=O)=O)C1 (configuration not stated)	inactive
COC(=O)c1sc(N2CCN(Cc3ccccc3)CC2)nc1N	inactive
O=C(NCc1ccco1)c1cc(-c2cccnc2)nc2ccc(Cl)cc12	inactive
O=C(CN1C(=O)CSC1=O)N1CCCC(Nc2ccc(F)cc2)C1 (configuration not stated)	1.65 µM (active)
CC1Cc2ccccc2N1S(=O)(=O)c1cccc(C(=O)NCC(c2ccco2)N2CCCC2)c1 (configuration not stated)	1.85 µM (active)
C=CCn1c(SCC(=O)NCCCO)nc2sc3c(c2c1=O)CCC3	inactive
CCN(CC)CCCNC(=O)c1cc2c(=O)[nH]c3ccc(C)cc3c2s1	inactive
CCc1c(C)c2ccc(OC3CCCCC3=O)cc2oc1=O (configuration not stated)	inactive
O=C(Nc1nc(-c2ccc(-c3ccccc3)cc2)cs1)c1cnccn1	inactive
CCN1C(=NCCc2cccnc2)N[C@@H](c2ccccc2)C(C(=O)OC)=C1C	inactive
CC(=O)NS(=O)(=O)c1ccc2c(c1)Cc1cc(S(=O)(=O)NC(C)=O)ccc1-2	inactive
c1nnc2c3c4c(sc3ncn12)CCC4	inactive
COc1ccc(C2C(C(C)=O)=C(O)C(=O)N2Cc2cccnc2)cc1 (configuration not stated)	inactive
Cc1sc2nc(SCC(N)=O)n(C)c(=O)c2c1C	inactive
CC/C(=N\NC(=O)c1c(C)nc2ccccn12)c1ccc(Cl)cc1	inactive
CC(=O)c1sc(NC(=O)c2ccc(C)cc2)nc1C	inactive
Cc1cccc(-c2c(NC(=O)c3ccco3)oc3ccc(Cl)cc3c2=O)c1	inactive
N#Cc1ccccc1NC(=O)c1ccc2c(c1)OCO2	inactive
COCCN(C(=O)CSCc1ccc(C)cc1)c1c(N)n(CC(C)C)c(=O)[nH]c1=O	inactive
C=CCc1ccccc1OCC(O)CN1CCN(CCO)CC1 (configuration not stated)	inactive
CCCOc1ccc(-c2c(C(=O)N/N=C/c3ccco3)nnn2-c2nonc2N)cc1	inactive
O=C(CSc1nnc(CNC(=O)c2ccc(F)cc2)o1)Nc1ccc2c(c1)OCO2	inactive
COC(=O)C1=C(C)NC2=C(C(=O)c3ccccc32)C1c1ccc(-c2ccc(C(=O)O)cc2)o1 (configuration not stated)	inactive

SMILES	Potency
COc1cc(/C=C/CO)cc(OC)c1O[C@@H]1O[C@H](CO)[C@@H](O)[C@H](O)[C@H]1O	inactive
CCN(CC(=O)Nc1ccc(NC(C)=O)cc1)C(=O)C1CC(=O)N(Cc2ccc(C)cc2)C1 (configuration not stated)	inactive
CN(c1ccccc1)S(=O)(=O)c1ccc2[nH]c(=O)[nH]c2c1	inactive
COc1ccccc1NC(=O)CCC(=O)OC(C)C(=O)c1ccccc1 (configuration not stated)	inactive
CC(C)C[C@@H](COc1ccccc1)N1CCN(CC(C)C)CCC1=O	11.7 µM (active)
CCNC(=O)N1CCCC(C(=O)c2ccc(-c3ccccc3)cc2)C1 (configuration not stated)	10.4 µM (active)
CCC(C)(C)NC(=O)C(c1ccc(OC)cc1)N(C(=O)CCC(=O)Nc1cc(C)on1)c1ccc(OC)cc1OC (configuration not stated)	inactive
Cc1cccc(NS(=O)(=O)c2cc(Cl)ccc2Cl)n1	2.94 µM (active)
O=C(COC(=O)/C=C/c1ccc(OC(F)F)cc1)NC1CCCCC1	inactive
CC(=O)NC1(c2cccc(F)c2)CCN(CC(=O)NC(C)C)CC1	1.85 µM (active)
COc1ccc(CCNS(=O)(=O)c2cccc3cccnc23)cc1OC	inactive
C=CCn1c(SCc2ccc(Cl)c(Cl)c2)nnc1C(CO)NC(=O)c1ccc(OC)cc1 (configuration not stated)	inactive
CN(CC(=O)NCCc1ccc(F)cc1)CC(=O)Nc1ccc(F)c(F)c1F	inactive
O=C(Nc1ccccc1)N1CCN(Cc2ccccc2)CC1	inactive
Cc1ccc(OCC(=O)Nc2ccc(S(=O)(=O)Nc3ccccn3)cc2)cc1	inactive
CC(=O)NCCC(=O)Nc1cc(S(=O)(=O)N2CCCCC2)ccc1Oc1cccc(C)c1	inactive
CC(C)N(Cc1nnc(-c2ccccc2Br)o1)C(=O)c1cc(Cl)nc2ccccc12	14.7 µM (active)
C=CCNC(=S)N/N=C/c1ccc(OCc2ccccc2)cc1	inactive
COc1ccc(CCNc2cc(C)nc3c(-c4ccc(Cl)cc4)c(C)nn23)cc1OC	10.4 µM (active)
Cc1ccc(CNC(=O)C2CCCN2S(=O)(=O)c2ccc3c(c2)C(C)(C)C(=O)N3C)cc1 (configuration not stated)	1.47 µM (active)
Cc1c(C)c(C)c(S(=O)(=O)N2CCC3(CC2)OCCO3)c(C)c1C	inactive
